From PubChem BioAssay
The list is not random: actives were taken first. Their share in the collection is about 13%.
HCV inh = inhibitors of hepatitis C virus infection. Huh7.5.1 HCVcc-Cre infection, luciferase reporter, 44 h. Potency, µM (titrated, usually from 41.8 µM), for inactives: at the top dose activity change, negative = inhibition, most hits filed as inhibitors. 340,000 tested, 3.4% active; active means well fitted inhibition curve with a large enough effect; inconclusive means small, poorly fitted or top-dose-only effect, or another doubt; inactive means no such curve, though single readings can be large or run the other way; further: potency means the concentration at half of the fitted maximal effect; on the % scale 0 is the no-effect control and ±100 the full control effect
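Infectious HCVcc-Cre (~0.5 moi) was added to cells just after compound, with cells seeded 4 h earlier at 1,000 per well. Luciferase activity after 44 h culture reported infection; substrate was incubated 15 min at room temperature before reading.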
FMDV antiviral = antivirals against foot and mouth disease virus | FMDV antiviral cell-based qHTS | Potency, µM (titrated, usually from 57.9 µM), without a hit: at the top dose activity change, negative = inhibition, usual class: inhibitors | 410,000 tested, 1.2% active; calls by dose curve; tested in HEK293T cells; further: read-out not given here; potency means the concentration at half of the fitted maximal effect; on the % scale 0 is the no-effect control and ±100 the full control effect; nearly all actives have a fitted effect of over 45% in size
CHX counter = affects cycloheximide protein synthesis inhibition readout, counter-screen. cell reporter, cycloheximide protein synthesis inhibition counterscreen. max response, %. 300,000 tested, 12% active. AID 2314; in the data active means max response mostly above about 13%, no sharp cut-off; inactive means mostly below about 14%; further: read at 38.3 µM for the half of the compounds with a filed dose; 0% is about no effect
Shiga inhibitor = Shiga toxin inhibition; Vero cells, Shiga toxin protein synthesis inhibition reporter; inhibition, % at 38.7 µM; 290,000 tested, 9.2% active; AID 2315; in the data active means inhibition mostly above about 28%, no sharp cut-off; inactive means mostly below about 43%; further: 0% is about no effect
Lassa entry inh = Lassa virus entry inhibition. Lassa virus pseudotype entry inhibition, cell reporter. Potency, µM (series often up to 37.9 µM), for inactives: at the top dose activity change, negative = inhibition, most hits filed as inhibitors. 300,000 tested, 1.2% active; calls by dose curve; tested in HEK293 cells; further: potency means the concentration at half of the fitted maximal effect; on the % scale 0 is the no-effect control and ±100 the full control effect; nearly all actives have a fitted effect of over 50% in size
MARV entry inh = blocks Marburg virus binding to or entry into cells; Marburg virus pseudotyped entry inhibition, cell reporter; Potency, µM (highest dose often 37.8 µM), without a hit: at the highest dose activity change, negative = inhibition, hits mostly inhibitors; 300,000 tested, 1.8% active; AID 540276; calls by dose curve; tested in HEK293 cells; further: potency means the concentration at half of the fitted maximal effect; on the % scale 0 is the no-effect control and ±100 the full control effect
An asterisk follows results filed as active; u = inconclusive; x = no result shown; [ ] = dose if it differs, or a comment.

SMILES | HCV inh | FMDV antiviral | CHX counter | Shiga inhibitor | Lassa entry inh | MARV entry inh
Cc1cc(NC(=O)c2coc(=O)c(Br)c2)ccc1C(C)C | 8% | 1µM* | 95* | 108* | 2% | u
OCCN(CCO)c1ncnc2c1cnn2-c1ccc(F)cc1 | x | 44% | x | x | u | x
OCCCn1c(-c2ccccc2)csc1=Nc1ccccc1 | u | u | 32 | 73* | -17% | u
COc1ccc2c(c1OC)C(=O)N(c1cccc(NC(C)=O)c1)C2 | 0% | 22% | 23* | 28 | -15%[46.1 µM] | -15%[46.1 µM]
COc1cc(C=C(C(C)=O)C(C)=O)ccc1O | 5% | u | -2 | -3 | -21% | 2%
COc1ccc(-c2nnc(SC(C)C(=O)NCc3ccc4c(c3)OCO4)n2Cc2ccco2)cc1 (configuration not stated) | -6% | -16% | -1 | -20 | -14% | u
CCOC(=O)NC(=O)COC(=O)CNC(=O)c1cccc(OC)c1 | 14% | -1% | -2 | -6 | -1% | -3%[46.1 µM]
Clc1ccc(-c2nnc(-c3ccccc3)o2)cn1 | 0% | 76% | 11* | 7 | 5% | 17%
Cc1cccc(-c2cc(C(=O)Nc3ccc4c(c3)OCCO4)c3ccccc3n2)c1 | u | 0% | 32* | 96* | -24% | -29%
CCNC(=S)N1CCCC(c2nc3ccc(C)cc3[nH]2)C1 (configuration not stated) | u | 8% | 9 | 29 | x | x
N#Cc1ccc(CO/N=C/c2ccccc2)cc1 | -5% | 33% | 41* | 76* | -1% | u
Cc1nn(-c2ccccc2)c2sc(C(=O)N(CC(=O)NC3CCCC3)Cc3ccco3)cc12 | u | -24% | 22 | 14 | u | u
Cc1cc2nc(CS)[nH]c2cc1C | u | -15% | 17* | 60 | x | x
COc1ccc2c(c1)C1=NN(/C(C)=C/C(C)=O)C(c3ccc(F)cc3)C1CC2 (configuration not stated) | 12% | -9% | 31* | 94* | 5% | 6%
CO/N=C/CC(=O)c1cnc(-c2ccc(Cl)cc2)s1 | 13% | 7% | 22* | 73* | u | 2%[46.1 µM]
COc1ccc(-c2cc(CS(=O)(=O)c3ccccc3)on2)cc1 | -5% | 16% | 41* | 68* | -3%[46.1 µM] | u
CCn1nc(C)c(CNC(=O)C2CCC(=O)N(CCc3ccc(Cl)cc3)C2)c1C (configuration not stated) | 7% | -7% | -2 | 15 | x | x
CCc1cccc(NC(=O)C2CCCN(S(=O)(=O)c3cccs3)C2)c1 (configuration not stated) | u | 4% | 3 | 12 | u | u
CCOC(=O)c1c(C)n(-c2ccc(C)cc2)c2c(CC(C)=O)c(Br)c(OC)c(O)c12 | -4% | 0% | -1 | -13 | 2% | 16%
Nc1nc(CSc2ccccn2)nc(Nc2ccccc2)n1 | 8% | 30% | 33* | 70* | u | u
CN1CCN(CCCNC(=O)c2ccc3c(Cl)c4c(nc3c2)CCCC4)CC1 | 10µM* | -23% | -2 | -3 | x | x
Cc1nc(NC(=O)c2ccccc2)sc1-c1csc(Nc2ccc(Cl)cc2Cl)n1 | x | x | 15 | 56 | x | 0%
Cc1ccc(NC(=O)CCOc2ccccc2C)cc1C | -12% | 0% | 26* | 40 | u | u
CCOc1ccc(NC(=O)NCc2c(-n3cccc3)sc3c2CCCC3)cc1 | x | -7% | x | x | 27%[46.1 µM] | -9%[46.1 µM]
COc1ccccc1Nc1nc(C)nc2c1oc1ccccc12 | u | -31% | -4 | 11 | u | u
SMILES | HCV inh | FMDV antiviral | CHX counter | Shiga inhibitor | Lassa entry inh | MARV entry inh
O=C(NCC(c1cccs1)N1CCOCC1)c1cn(-c2ccccc2)nc1-c1ccc(Cl)cc1 (configuration not stated) | u | -3% | x | x | -25% | 10µM*
COC(CNC(=O)c1ccc2c3c(onc13)-c1ccccc1C2=O)OC | u | u | 35* | 75* | u | u
O=C1c2ccccc2CN1c1ccccc1 | 6% | 8% | 38* | 54* | 2%[46.1 µM] | u
CCN(CC)c1ncnc2c1ncn2[C@H]1CN(Cc2ccc(Cl)cc2)C[C@@H](CO)O1 | x | -8% | x | x | x | x
COc1ccc(OCCSc2nc3ccccc3c(=O)[nH]2)cc1 | u | 15% | 0 | -15 | 0% | 14%
COc1ccccc1C1CCN(Cc2c(C)[nH]c3ccccc23)CC1 | -17% | -24% | -2 | -4 | -2%[46.1 µM] | u
CNC(=O)c1ccc(Nc2nnc(-c3ccc(C)c(S(=O)(=O)N4CCOCC4)c3)c3ccccc23)cc1 | x | -30% | x | x | u | x
C/C(=N\Nc1cccc([N+](=O)[O-])c1)c1ccccc1O | u | 9% | 33* | 73* | 10% | u
COc1ccc(Nc2ncc3c(n2)CC(c2ccc(C)cc2)CC3=O)cc1 (configuration not stated) | -21% | 7% | 2 | -6 | 0.23µM* | u
O=C(C1CCCO1)N1CCN(S(=O)(=O)c2ccc(F)cc2)CC1 (configuration not stated) | 28% | -5% | x | x | 17%[46.1 µM] | 25%
COc1ccc(N2CCN(S(=O)(=O)c3ccc(OC)c(C(=O)N4CCCC4)c3)CC2)cc1 | -15% | 1% | -4 | -1 | x | -16%[46.1 µM]
COc1ccc(OCC(=O)Nc2cccc(-c3nc4ccccc4[nH]3)c2)cc1 | u | u | 14* | 20 | -2% | u
CCN(CC)CCN1CNC(=S)N(c2ccccc2OC)C1 | 20% | 0% | -2 | 15 | 11% | 1%[46.1 µM]
CCCCN(C1CCS(=O)(=O)C1)S(=O)(=O)c1cccs1 (configuration not stated) | 14% | -9% | x | x | -2% | 16%[46.1 µM]
O=C(CNC(=O)c1ccco1)Nc1ccc(F)cc1 | 13% | 27% | 12 | 52 | u | -1%
O=C(NCCCn1ccnc1)c1cc2nc(-c3ccc(Br)cc3)cc(C(F)(F)F)n2n1 | 7.1µM* | -1% | -5 | -15 | u | u
O=C(Nc1ccc(F)c(F)c1)c1ccc(-n2cncn2)c([N+](=O)[O-])c1 | 22µM* | -14% | x | x | x | x
COc1ccc(CCNC(=O)c2cc(C(=O)c3cc(C)ccc3O)cn(CCc3ccc(OC)cc3)c2=O)cc1 | u | 8% | 0 | 13 | 2.8µM* | u
Cc1ccc(C=C2C(=O)c3ccccc3C2=O)o1 | 20% | -12% | 37* | 59 | 13% | 19%
Clc1ccc(Cl)c2sc(N3CCCC3)nc12 | u | 9% | 16 | 33 | 1% | -2%
CCOc1ccccc1NC(=O)COc1cccc2c(=O)n(CCOC)ccc12 | x | u | x | x | -28%[46.1 µM] | x
NS(=O)(=O)c1ccc(CCNC(=O)CNC(=O)c2ccccc2Br)cc1 | 9% | 14% | -2 | -2 | -11%[46.1 µM] | -4%[46.1 µM]
COc1cc(CCNC(=O)c2ccccc2NC(=O)C2=C(C)OCCS2)cc(OC)c1OC | -17% | u | 0 | -7 | x | x
